Potency and activity, negative = inhibition data for 98 molecules are collected here from PubChem BioAssay AID504332 (National Center for Advancing Translational Sciences (NCATS), 2011).

Out of some 350,000 compounds screened, about 31,000 (8.9%) were called active. Where a call stands in place of a potency, no number is given. Another 15% or so got no clear call; they are omitted. Calls follow the shape of the dose curve; as a rule, active = well fitted inhibition curve with a large enough effect; inconclusive = small, poorly fitted or top-dose-only effect; inactive = no such curve, though single readings can be large or run the other way. The full list was thinned out, with actives kept by preference.
Potency is read from the fitted curve at half-maximal effect.

Histone-lysine N-methyltransferase EHMT2 (Homo sapiens), sequence (Q96KQ7 913-1193 limits assumed): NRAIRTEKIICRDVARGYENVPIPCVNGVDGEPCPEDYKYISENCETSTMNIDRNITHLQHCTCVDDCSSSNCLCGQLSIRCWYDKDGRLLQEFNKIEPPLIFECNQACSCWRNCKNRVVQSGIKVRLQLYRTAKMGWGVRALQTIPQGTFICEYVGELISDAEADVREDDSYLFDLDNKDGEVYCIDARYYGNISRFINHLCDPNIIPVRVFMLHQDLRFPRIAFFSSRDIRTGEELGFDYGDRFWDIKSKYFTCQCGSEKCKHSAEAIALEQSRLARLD

For the assay, the target named is Histone-lysine N-methyltransferase EHMT2 (Homo sapiens) (UniProt Q96KQ7). Nature of the assay: qHTS Assay for Inhibitors of Histone Lysine Methyltransferase G9a. Also: nearly all actives have a fitted effect of over 75% in size. The following applies: G9a H3K9 monomethylation, AlphaScreen, 2 h; series mostly up to 59 µM. The method in brief:
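Compounds were preincubated with 20 nM G9a for 15 min, after which biotinylated H3K9 peptide (500 nM) and SAM (20 uM) started a 2 h room-temperature reaction. Monomethylated product was quantified by antibody-based AlphaScreen chemiluminescence.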
On the technique in general: In qHTS, concentration-response curves come from the screen itself.
Take `COc1ccccc1C1C(C(=O)N2CCCCC2)=C(C)Nc2nc3ccccc3n21` (stereo not drawn): the Potency entry is “inactive”.

Regarding `COc1ncnc2c1N=C1CC(C)(C)CC(N)=C1S2`, the Potency is 3.16 µM (active).

With `CN(c1ccccc1)S(=O)(=O)c1cccc(C(=O)NNC(=O)c2ccncc2)c1`, the activity, negative = inhibition was 1.98% [at 102 µM] (inactive).

As to `Cc1ccc(C(=O)NCCNS(=O)(=O)c2ccccc2)cc1`, the Potency entry was “inactive”.

Regarding `CN(CC#CCC(c1ccccc1)c1ccccc1)C(C)(C)C`, the Potency result is “inactive”.

`CC1(C)O[C@@H]2CC3C4C[C@H](F)C5=CC(=O)C=CC5(C)C4C(O)CC3(C)[C@]2(C(=O)CO)O1` (stereo partly drawn): the Potency entry was “inactive”.

In the case of `Cc1ccc(C(=O)NCCSc2c(C)[nH]c3ccccc23)cc1C`, the Potency entry is “inactive”.

Consider `COc1ccc(-c2cn[nH]c2-c2ccc(OC)cc2)cc1`, for which the Potency entry was “inactive”.

Turning to `O=C(c1cc2ccccc2o1)N1CCN(S(=O)(=O)c2ccc(Cl)s2)CC1`, the activity, negative = inhibition is 0.973% [at 2.33 µM] (inactive).

For `CC1CCN(C2=NC(=O)/C(=C/c3ccc(O)cc3)S2)CC1`, the Potency entry was “inactive”.

For the molecule `CCCNC(=O)CCc1c(C)nc2c(c(C)nn2-c2ccccc2)c1C`, the Potency result is “inactive”.

With `Cc1c(NC(=O)/C=C/C(=O)O)cccc1[N+](=O)[O-]`, the Potency was 39.8 µM (active).

Turning to `CCOC(=O)c1ccccc1NC(=O)CCc1c(C)nc2c(c1C)c(=O)n(C)c(=O)n2C`, the Potency entry was “inactive”.

On to `Cc1cc([N+](=O)[O-])ccc1NC(=O)c1ccc(NC(=O)C(C)C)cc1`, for which the Potency result was “inactive”.

Consider `COc1ccc(CNC(=O)COC(=O)CCS(=O)(=O)c2ccc(C)cc2)cc1OC`, for which the activity, negative = inhibition was 8.78% [at 102 µM] (inactive).

Consider `CCCCSc1ncnc2c1sc1nc(N3CCOCC3)c3c(c12)CCCC3`, for which the Potency result was “inactive”.

Consider `COc1cccc(NC(=O)CN(C)C(=O)c2cc(C3CC3)nn2-c2ccccc2)c1`, for which the activity, negative = inhibition was 1.72% [at 2.33 µM] (inactive).

For the molecule `C[C@]1(C(=O)NCCc2c[nH]c3ccccc23)C=C[C@@H](Cc2ccccc2)N1C(=O)c1ccccc1`, the Potency is 50.1 µM (active).

In the case of `CC(C)C(=O)Nc1c(O)c2ccccc2[nH]c1=O`, the Potency result is “inactive”.

Regarding `Cc1cc(C(=O)N/N=C/c2ccc(N3CCOCC3)cc2)c(C)o1`, the Potency entry was “inactive”.

For `CN(C(=O)C1CCN(c2ncnc3c2nc2n3CCCCC2)CC1)C1CCCCC1`, the activity, negative = inhibition was 5.93% [at 102 µM] (inactive).

`COc1ccc(S(=O)(=O)N2CCCC(C(=O)N3CCN(C)CC3)C2)cc1C` (stereo not drawn): the Potency result was “inactive”.

Consider `Cc1cc(N2CCOCC2)nc2ccc(NC(=S)N3CCN(Cc4ccccc4)CC3)cc12`, for which the Potency was 50.1 µM (active).

For `O=C(COC(=O)Cn1[nH]c(=O)c2ccccc2c1=O)Nc1ncc(Cl)cc1Cl`, the Potency is 56.2 µM (active).

`Nn1c(SCC(=O)NC2CCCC2)nnc1-c1ccccc1F`: the Potency was 50.1 µM (active).

For the molecule `CC(C)CN(C(=O)c1ccc2c(c1)OCO2)C1CCS(=O)(=O)C1` (stereo not drawn), the activity, negative = inhibition was -5.1% [at 102 µM] (inactive).

For the molecule `CC1CCN(C(=S)c2ccc(-c3ccc(Cl)cc3Cl)o2)CC1`, the Potency is 8.91 µM (active).

Consider `O=S(=O)(c1ccccc1)c1nc(-c2ccccc2F)oc1NCc1cccnc1`, for which the Potency result was “inactive”.

Consider `O=[N+]([O-])c1cc(Br)c(O)c(/C=N/Nc2nc3ccccc3s2)c1`, for which the Potency result was “inactive”.

With `O=C(/C=C/c1ccc([N+](=O)[O-])o1)NNC(=O)c1ccc(F)cc1`, the Potency result is “inactive”.

Regarding `CN1CCN(C(CNC(=O)c2ccccc2F)c2ccc3c(c2)OCO3)CC1` (stereo not drawn), the Potency entry is “inactive”.

On to `CCN(CC)CCOc1ccc2c(c1)C(=NNC(=O)c1ccccn1)c1cc(OCCN(CC)CC)ccc1-2`, for which the Potency was 22.4 µM (active).

Regarding `COc1ccc2c(c1)c(=O)c(C(=O)c1ccccc1)cn2CC(=O)Nc1ccc2c(c1)OCCO2`, the Potency result is “inactive”.

Turning to `Cc1oc(-c2ccccc2F)nc1CS(=O)CC(=O)NCCN1CCCCC1C` (stereo not drawn), the Potency entry was “inactive”.

Turning to `CCOC(=O)c1c(NC(=O)C2CCN(S(=O)(=O)c3ccc(Cl)cc3)CC2)sc2c1CCCC2`, the activity, negative = inhibition was 21.6% [at 102 µM] (inactive).

With `COc1cccc(CNC(=O)c2cc(=O)[nH]c3ccc(S(=O)(=O)N4CCCCC4)cc23)c1`, the Potency entry is “inactive”.

Consider `S=c1[nH]nc(-c2ccco2)n1/N=C/c1ccccc1`, for which the Potency is 1.58 µM (active).

As for `COc1ccc2nc(SCc3ccccc3)nc(C)c2c1`, the Potency entry was “inactive”.

On to `NC(N)=N/N=C/c1ccc(OCc2ccc(Cl)cc2Cl)cc1`, for which the Potency was 50.1 µM (active).

With `COC(=O)c1[nH]c2ccc(Br)cc2c1NC(=O)Oc1ccccc1`, the Potency is 11.2 µM (active).

Regarding `CCN(CC(=O)Nc1ccccc1C(F)(F)F)C(=O)CSCc1c(C)noc1C`, the activity, negative = inhibition was 9.18% [at 0.501 µM] (inactive).

On to `CCN(CC)CCNC(=O)CN1N=C(c2ccc(OC)cc2)CCC1=O`, for which the Potency entry was “inactive”.

For `CC(=O)NS(=O)(=O)c1ccc2c(c1)Cc1cc(S(=O)(=O)NC(C)=O)ccc1-2`, the activity, negative = inhibition is -3.76% [at 0.501 µM] (inactive).

For `COc1cccc(-n2c(=S)sc3c(=O)n(-c4ccccc4OC)c(SCC4OCCO4)nc32)c1`, the Potency result was “inactive”.

Turning to `N#Cc1c(-c2cccs2)nc(SCC(=O)c2ccc(Br)cc2)[nH]c1=O`, the Potency is 39.8 µM (active).

For the molecule `Cc1cc(-c2n[nH]c(=S)n2/N=C/c2ccco2)n[nH]1`, the activity, negative = inhibition was -104% [at 12.7 µM] (inactive).

For `O=C(CSc1nccn1-c1ccc(F)cc1)Nc1cccc2ccccc12`, the Potency was 14.1 µM (active).

Regarding `COc1ccc(-c2nc(CN3CCN(c4ncccn4)CC3)c(C)o2)cc1C`, the Potency entry is “inactive”.

On to `C/C(=N\NC(=O)Cc1ccccc1[N+](=O)[O-])c1cccnc1`, for which the Potency entry is “inactive”.

For the molecule `COc1cccc(NC(=O)CSC2=Nc3ccccc3C3=NC(CC(=O)NC4CCCCC4)C(=O)N23)c1` (stereo not drawn), the Potency result is “inactive”.

As for `CC(=O)c1ccccc1OCc1ccc(C(=O)c2ccccc2)cc1`, the Potency entry is “inactive”.

Turning to `Cc1nn(-c2ccccc2)c(C)c1NC(=O)COc1ccc(Cl)cc1Cl`, the Potency entry is “inactive”.

In the case of `Cc1noc2ncnc(NCc3ccccc3Cl)c12`, the Potency result is “inactive”.

As to `CCOC(=O)CNC(=O)c1nn(-c2cccc(OC)c2)c(=O)c2ccccc12`, the Potency result is “inactive”.

As to `Cc1onc(-c2ccccc2)c1C(=O)NNC(=S)NC(=O)c1ccc(F)cc1`, the Potency was 31.6 µM (active).

Consider `Cc1nnc2sc(-c3ccco3)nn12`, for which the Potency result is “inactive”.

Consider `Clc1cccc(-n2ncc3c(NCCc4ccccc4)ncnc32)c1`, for which the Potency result is “inactive”.

Take `Cc1ccc(Cn2c(=O)n(CCCC(=O)NCc3ccccc3Cl)c(=O)c3ccccc32)cc1`: the Potency result was “inactive”.

In the case of `Cc1cccc(NC(=O)c2sc(-c3ccccc3)nc2-c2ccc([N+](=O)[O-])cc2)c1`, the Potency result was “inactive”.

Regarding `CCOc1ccc(CN2CCCN(C)CC2)cc1`, the Potency was 10 µM (active).

As to `CC(Oc1cccc(Cl)c1)C(=O)Nc1ccc(S(=O)(=O)Nc2ncccn2)cc1` (stereo not drawn), the Potency is 35.5 µM (active).

Take `Cc1cc(OCCCN2CCN(Cc3ccccc3)CC2)ccc1[N+](=O)[O-]`: the Potency is 8.91 µM (active).

As for `COc1ccc(-n2cnc3cc(NCc4ccco4)ccc32)cc1`, the Potency was 44.7 µM (active).

With `COc1ccc(C)cc1NC(=O)CCc1c(C)nn(-c2ccc(N3CCOCC3)nn2)c1C`, the Potency result is “inactive”.

For the molecule `O=C(COc1ccccc1)NCc1ccc2c(c1)CCN2C(=O)c1ccc(F)cc1`, the Potency entry is “inactive”.

Consider `COc1cccc(N2CC(NS(=O)(=O)c3ccc(Cl)cc3)CC2=O)c1` (stereo not drawn), for which the Potency entry is “inactive”.

Consider `O=C(O)CS/C(=C\c1ccc(F)cc1)c1nc2ccccc2s1`, for which the Potency result is “inactive”.

On to `CCS(=O)(=O)N1CCc2cc(C(=O)N3CCN(c4ccccc4OC)CC3)ccc21`, for which the Potency entry was “inactive”.

For `Cc1cc2c(cc3c(SCc4nc(-c5ccccc5)oc4C)nnc(C)n32)o1`, the Potency result is “inactive”.

On to `CC/C(=N\NC(=O)c1c(C)nc2ccccn12)c1ccc(Cl)cc1`, for which the Potency result is “inactive”.

Consider `O=C(Nc1ccc(F)cc1)c1ccc(S(=O)(=O)NCc2cccnc2)cc1`, for which the Potency entry was “inactive”.

In the case of `O=C(CSc1nccn1C1CCCC1)Nc1cc(C(F)(F)F)ccc1Cl`, the Potency is 12.6 µM (active).

On to `Cc1ccc2[nH]c(=O)c(CN(CCCN(C)C)C(=O)Nc3cccc(Cl)c3)cc2c1`, for which the Potency entry was “inactive”.

`COc1ccc(N2CCN(S(=O)(=O)CCNC(=O)C34CC5CC(CC(C5)C3)C4)CC2)cc1`: the Potency is 44.7 µM (active).

On to `Cc1cccc(C)c1OCC(=O)NC(Cc1c[nH]c2ccccc12)C(=O)O` (stereo not drawn), for which the Potency entry is “inactive”.

Turning to `O=C(N[C@@H](Cc1ccccc1)C(=O)OCc1ccccc1)c1nc[nH]c1C(=O)NC1CCNCC1`, the activity, negative = inhibition is -7.95% [at 2.33 µM] (inactive).

As to `Cc1cc(C)c[n+](-c2nc3ccccc3nc2[N-]S(=O)(=O)c2cccs2)c1`, the Potency result was “inactive”.

Regarding `NC(=O)C(=O)N/N=C/c1ccc([N+](=O)[O-])o1`, the Potency entry is “inactive”.

Turning to `O=C(CCNS(=O)(=O)c1ccccc1C(F)(F)F)NCc1ccc2c(c1)OCO2`, the Potency entry is “inactive”.

For the molecule `O=C(Cc1ccc(Cl)cc1)NC1CCS(=O)(=O)C1` (stereo not drawn), the Potency entry was “inactive”.

Consider `C=CCc1cccc2cc(C(=O)OCC)c(=O)oc12`, for which the Potency entry was “inactive”.

For `COC(=O)c1ccc(C(=O)OC)c(NC(=S)N2CCN(c3cc(Cl)ccc3C)CC2)c1`, the Potency result was “inactive”.

In the case of `Cc1cccc(NC(=S)NCCc2ccc(Cl)cc2)c1C`, the Potency result is “inactive”.

`COC(=O)C1CCN(C(=O)NC2CC(=O)N(c3ccc4c(c3)OCCO4)C2)CC1` (stereo not drawn): the activity, negative = inhibition was 21.6% [at 0.501 µM] (inactive).

Take `CCn1ccnc1CN1CCCC(C(=O)c2ccc3c4c(cccc24)CC3)C1` (stereo not drawn): the Potency was 35.5 µM (active).

Consider `O=C(N/N=C/c1c[nH]c2ccccc12)c1ccccc1O`, for which the activity, negative = inhibition was 14.7% [at 102 µM] (inactive).

As to `O=C(O)CN1c2cccc3cccc(c23)S1(=O)=O`, the Potency is 44.7 µM (active).

As for `O=C(NCCc1ccccc1)c1cnc2sc(N3CCCC3)nn2c1=O`, the Potency result was “inactive”.

As for `COc1ccc(/C=C/C(=O)c2ccc(OC)cc2O)cc1`, the activity, negative = inhibition was -16.7% [at 102 µM] (inactive).

`Cc1nnc(SCc2cccc(Cl)c2)n(N)c1=O`: the Potency entry is “inactive”.

As for `O=C(O)c1ccccc1C(=O)Nc1ccccc1[N+](=O)[O-]`, the activity, negative = inhibition is -29.3% [at 102 µM] (inactive).

As for `Cc1ccc2cccc(NC(=O)c3ccc(OC(C)C)cc3)c2n1`, the Potency result was “inactive”.

Consider `COc1ccccc1OCC(=O)Nc1ccccc1C(=O)NC1CC1`, for which the activity, negative = inhibition was -4.61% [at 0.501 µM] (inactive).

For the molecule `COc1ccc(CCNc2ncnc3c2cnn3-c2ccc(C)cc2)cc1`, the Potency entry was “inactive”.

Consider `O=C(CSc1nccn1Cc1ccc(Cl)cc1)NCc1ccccc1`, for which the Potency result was “inactive”.

As to `COc1cc(NC(=O)c2cc(C3CC3)nc3c2c(C)nn3-c2ccccc2)cc(OC)c1`, the Potency result was “inactive”.

With `Cc1ccc(C2=N/C(=C\c3ccc(OS(=O)(=O)c4ccc(C)cc4)cc3)C(=O)O2)cc1`, the Potency entry was “inactive”.

As to `CN(CC(=O)Nc1cccc(F)c1)C(=O)C1CSC2(C)CCC(=O)N12` (stereo not drawn), the activity, negative = inhibition is -26.8% [at 102 µM] (inactive).
